The results in this text go back to the supplement of paper PMC10646978.

Common to all, as to settings: modulator concentration 10 µM
Experiment [1] has as its system RAW-Dual (murine macrophage reporter line). The experiment can be described thus: NF-kB reporter (SEAP) activity fold change vs agonist alone; higher = enhanced NF-kB activity. Put shortly: (§1)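 Compound reached 10 μM final in each well by pin transfer, onto RAW-Dual murine macrophage reporter cells seeded at 50 000 per well in 384-well plates. After 1 hour at 37 °C, the cells were stimulated overnight with a PRR agonist. SEAP in the supernatant was read with QUANTI-Blue at 620 nm absorbance for NF-κB, and Lucia luciferase was read with QUANTI-Luc luminescence for IRF. Each signal was turned into fold change against the mean agonist-only control on the same plate, and two replicate plates were averaged with propagated errors.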

For experiment [2] the test system is unchanged. Put plainly: IRF reporter (Lucia luciferase) activity fold change vs agonist alone; higher = enhanced IRF activity. Put shortly:
as §1

Experiment [3] has the same test system. Put plainly: viability score (confluency relative to resting cells, overnight) (fraction); higher = more viable, active = viable (0.7 or more). The procedure, abridged: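 RAW-Dual macrophages in 384-well plates were treated overnight with compound at 10 μM final. IncuCyte imaging recorded confluency, and IncuCyte software built two confluency masks across every imaged well. The viability score expresses confluency relative to resting cells and was judged against a cutoff, which a compound met only if both masks exceeded 70% of resting cells.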

The mark [4] stands for this setting: agonist: CpG ODN 1826 0.5 ug/mL.

± gives the standard deviation.

With `Cc1ccc(C)c(NC(=O)CCN2CCN(C=O)CC2)c1`, the NF-kB reporter was found to be 0.822 ± 0.17 in experiment [1] (setting [4]), 0.905 ± 0.088 in experiment [1] (agonist: LPS 0.1 ug/mL) and 0.967 ± 0.079 in experiment [1] (agonist: MPLA […]). Moreover, the values for the IRF reporter in experiment [2] (agonist: 3'3'-cGAMP 10 ug/mL), in experiment [2] (agonist: LPS 0.1 ug/mL) and in experiment [2] (agonist: MPLA […]) were 0.962 ± 0.045, 1.27 ± 0.37 and 1.33 ± 0.18, respectively. Further, the viability score in experiment [3] is 0.979 (active).

Turning to `C1CCC(N2NC2C2NN2C2CCCCC2)CC1` (stereo unspecified), the NF-kB reporter in experiment [1] (setting [4]) was 1.01 ± 0.22; in experiment [1] (agonist: LPS 0.1 ug/mL), 1.03 ± 0.11; in experiment [1] (agonist: MPLA […]), 0.964 ± 0.091. Also, the IRF reporter in experiment [2] (agonist: 3'3'-cGAMP 10 ug/mL) worked out at 0.938 ± 0.024; in experiment [2] (agonist: LPS 0.1 ug/mL), 1.23 ± 0.19; in experiment [2] (agonist: MPLA […]), 1.05 ± 0.11. Also, in experiment [3], the viability score is 1.01 (active).

With `CC(C)(Oc1ccc(CCNC(=O)c2ccc(-c3ccc(Cl)cc3)o2)cc1)C(=O)O`, the values for the NF-kB reporter in experiment [1] (setting [4]), in experiment [1] (agonist: LPS 0.1 ug/mL) and in experiment [1] (agonist: MPLA […]) were 1.09 ± 0.087, 1.03 ± 0.078 and 0.976 ± 0.062, respectively. For the same molecule, the figures for the IRF reporter in experiment [2] (agonist: 3'3'-cGAMP 10 ug/mL), in experiment [2] (agonist: LPS 0.1 ug/mL) and in experiment [2] (agonist: MPLA […]) were 0.942 ± 0.067, 1.39 ± 0.22 and 1.08 ± 0.1, respectively. The viability score in experiment [3] was 1.01 (active).

`COc1ccc(C2Nc3ccccc3-c3nnc(SCc4ccc(C)cc4)nc3O2)cc1C` (stereo unspecified): the NF-kB reporter came to 0.964 ± 0.079 in experiment [1] (setting [4]), 1.07 ± 0.086 in experiment [1] (agonist: LPS 0.1 ug/mL) and 0.919 ± 0.04 in experiment [1] (agonist: MPLA […]). Also, the figures for the IRF reporter in experiment [2] (agonist: 3'3'-cGAMP 10 ug/mL), in experiment [2] (agonist: LPS 0.1 ug/mL) and in experiment [2] (agonist: MPLA […]) were 0.961 ± 0.13, 0.992 ± 0.041 and 1.06 ± 0.15, respectively. Also, the viability score in experiment [3] is 1 (active).

Regarding `O=C(CCC(=O)NN=Cc1ccc(O)cc1O)NN=Cc1ccc(O)cc1O`, the NF-kB reporter in experiment [1] (setting [4]) stood at 0.934 ± 0.084; in experiment [1] (agonist: LPS 0.1 ug/mL), 1.05 ± 0.067; in experiment [1] (agonist: MPLA […]), 0.978 ± 0.11. Besides, the IRF reporter in experiment [2] (agonist: 3'3'-cGAMP 10 ug/mL) stood at 0.944 ± 0.042; in experiment [2] (agonist: LPS 0.1 ug/mL) it was 1.52 ± 0.18; in experiment [2] (agonist: MPLA […]), 1.26 ± 0.13. For the same molecule, in experiment [3], the viability score is 0.994 (active).

With `Cc1c(C(=O)ON=C(N)c2ccncc2)cccc1[N+](=O)[O-]`, the NF-kB reporter in experiment [1] (setting [4]) was 1.01 ± 0.08; in experiment [1] (agonist: LPS 0.1 ug/mL), 0.996 ± 0.06; in experiment [1] (agonist: MPLA […]), 0.851 ± 0.069. The values for the IRF reporter in experiment [2] (agonist: 3'3'-cGAMP 10 ug/mL), in experiment [2] (agonist: LPS 0.1 ug/mL) and in experiment [2] (agonist: MPLA […]) were 0.421 ± 0.031, 1.33 ± 0.099 and 1.23 ± 0.16, respectively. The viability score in experiment [3] was 0.992 (active).

On to `O=C(CCN1C(=O)c2cccc([N+](=O)[O-])c2C1=O)Nc1ccc(Cl)cc1`, for which the NF-kB reporter in experiment [1] (setting [4]) turned out to be 0.886 ± 0.073; in experiment [1] (agonist: LPS 0.1 ug/mL), 1.02 ± 0.058; in experiment [1] (agonist: MPLA […]), 0.899 ± 0.077. The IRF reporter worked out at 0.848 ± 0.022 in experiment [2] (agonist: 3'3'-cGAMP 10 ug/mL), 1.4 ± 0.16 in experiment [2] (agonist: LPS 0.1 ug/mL) and 1.14 ± 0.23 in experiment [2] (agonist: MPLA […]). Besides, the viability score in experiment [3] is 1.01 (active).

Turning to `COc1ccc(NC(=O)CN(c2ccc(F)cc2)S(C)(=O)=O)c(OC)c1`, the values for the NF-kB reporter in experiment [1] (setting [4]), in experiment [1] (agonist: LPS 0.1 ug/mL) and in experiment [1] (agonist: MPLA […]) were 0.872 ± 0.073, 0.896 ± 0.067 and 1.05 ± 0.099, respectively. The IRF reporter turned out to be 0.921 ± 0.042 in experiment [2] (agonist: 3'3'-cGAMP 10 ug/mL), 1.23 ± 0.089 in experiment [2] (agonist: LPS 0.1 ug/mL) and 1.35 ± 0.14 in experiment [2] (agonist: MPLA […]). Moreover, the viability score in experiment [3] was 0.999 (active).

On to `CCS(=O)(=O)N1CCC(Oc2cc(C)nc(C)n2)CC1`, for which the NF-kB reporter came out at 1.23 ± 0.07 in experiment [1] (setting [4]), 0.996 ± 0.086 in experiment [1] (agonist: LPS 0.1 ug/mL) and 0.963 ± 0.046 in experiment [1] (agonist: MPLA […]). Besides, the IRF reporter was determined as 0.982 ± 0.05 in experiment [2] (agonist: 3'3'-cGAMP 10 ug/mL), 1.05 ± 0.049 in experiment [2] (agonist: LPS 0.1 ug/mL) and 0.916 ± 0.093 in experiment [2] (agonist: MPLA […]). Further, in experiment [3], the viability score was 0.997 (active).

Turning to `Cl.Cl.O=C(O)COCCN1CCN(C(c2ccccc2)c2ccc(Cl)cc2)CC1` (stereo unspecified), the NF-kB reporter in experiment [1] (setting [4]) is 0.906 ± 0.15; in experiment [1] (agonist: LPS 0.1 ug/mL), 0.996 ± 0.29; in experiment [1] (agonist: MPLA […]), 0.892 ± 0.05. Moreover, the IRF reporter in experiment [2] (agonist: 3'3'-cGAMP 10 ug/mL) stood at 0.942 ± 0.029; in experiment [2] (agonist: LPS 0.1 ug/mL) it was 1.17 ± 0.39; in experiment [2] (agonist: MPLA […]), 1.14 ± 0.11. Also, the viability score in experiment [3] was 0.987 (active).

`O=c1[nH]c2ccccc2n1CCN1CCN(c2cccc(C(F)(F)F)c2)CC1`: the results for the NF-kB reporter in experiment [1] (setting [4]), in experiment [1] (agonist: LPS 0.1 ug/mL) and in experiment [1] (agonist: MPLA […]) were 0.278 ± 0.037, 0.403 ± 0.097 and 0.448 ± 0.028, respectively. In addition, the IRF reporter in experiment [2] (agonist: 3'3'-cGAMP 10 ug/mL) worked out at 0.953 ± 0.034; in experiment [2] (agonist: LPS 0.1 ug/mL), 1.24 ± 0.34; in experiment [2] (agonist: MPLA […]), 1.51 ± 0.2. In addition, in experiment [3], the viability score was 0.915 (active).

As to `CC(C)NCC(O)COc1ccc(CCOCC2CC2)cc1.Cl` (stereo unspecified), the NF-kB reporter in experiment [1] (setting [4]) is 0.952 ± 0.13; in experiment [1] (agonist: LPS 0.1 ug/mL), 1.2 ± 0.25; in experiment [1] (agonist: MPLA […]) it was 0.968 ± 0.068. Further, the IRF reporter amounted to 0.907 ± 0.032 in experiment [2] (agonist: 3'3'-cGAMP 10 ug/mL), 1.57 ± 0.17 in experiment [2] (agonist: LPS 0.1 ug/mL) and 1.31 ± 0.1 in experiment [2] (agonist: MPLA […]). Besides, the viability score in experiment [3] was 0.981 (active).

Turning to `Cc1cc(-c2ccc(N=Cc3ccc(Cl)c([N+](=O)[O-])c3)c(C)c2)ccc1N=Cc1ccc(Cl)c([N+](=O)[O-])c1`, the NF-kB reporter in experiment [1] (setting [4]) turned out to be 1.01 ± 0.056; in experiment [1] (agonist: LPS 0.1 ug/mL), 1.01 ± 0.073; in experiment [1] (agonist: MPLA […]), 1.02 ± 0.065. For the same molecule, the IRF reporter in experiment [2] (agonist: 3'3'-cGAMP 10 ug/mL) was 0.821 ± 0.031; in experiment [2] (agonist: LPS 0.1 ug/mL), 1.38 ± 0.11; in experiment [2] (agonist: MPLA […]) it was 1.13 ± 0.19. For the same molecule, the viability score in experiment [3] was 1 (active).
